Assay results taken from PubChem BioAssay AID431 (Sanford-Burnham Center for Chemical Genomics, 2006).
Among all 63,000 compounds or so, about 1,100 (1.7%) were called active. The sample as a whole holds a higher share of actives than the screen did. Results with a measured potency or affinity are listed apart. Unmarked numbers belong to inactive results.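 How the source made its calls: active means compounds whose percent cytotoxicity in the single-dose primary screen, scaled between solvent and toxic-drug controls, exceeds 50; inactive means the rest.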

Assay: cytotoxicity in KRAS-transformed pancreatic duct cells, primary screen, cell-based, fluorescence, HTS (AID 431);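 further: 0% = DMSO solvent wells and 100% = doxorubicin-treated wells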
Settings: HPDE-C7K KRASV12 cells, Alamar Blue viability, 48 h; at 10 µM; stronger effect = higher value
Molecule `OC1(c2ccccc2F)CC2CCC(C1)N2CCN1CCOCC1` (centres undefined) has a cytotoxicity of -1.8%. `O=C(C(Cc1ccccc1)NS(=O)(=O)c1ccc(F)cc1)N1CCC2(CC1)OCCO2` (centres undefined) gave a cytotoxicity of 10.2%. For `Nc1c(C(=O)NCc2ccco2)c2nc3ccccc3nc2n1Cc1ccc(F)cc1`, the cytotoxicity was 95.8% (active). `O=C(c1csc2c1CCCCC2)N1CCC2(CC1)OCCO2` showed a cytotoxicity of -9.8%. With `CC(C)CCOC(=O)c1c(N)n(CC2CCCO2)c2nc3ccccc3nc12` (centres undefined) the cytotoxicity was 26.1%. `CCC(=NCCC1=CCCCC1)c1c(O)[nH]c(=O)[nH]c1=O` showed a cytotoxicity of 22.3%. With `CCOc1ccc(C2SCC(=O)Nc3c2c(=O)[nH]n3C2CCCCCC2)cc1` (centres undefined) the cytotoxicity was -11.1%. In the case of `O=c1c2ccccc2nc(-c2cccs2)n1-c1cnccn1`, the cytotoxicity is reported as 15.2%. For `CCCCn1c(O)c(C=NCCCN(CC)CC)c(=O)[nH]c1=O`, the cytotoxicity was 6.9%. `O=C1NC(=O)C(CCc2ccncc2)(C2CCCCC2)C(=O)N1` gave a cytotoxicity of -0.4%. Work on `CCCNS(=O)(=O)c1ccc(OCC(=O)N2CCN(Cc3ccccc3)CC2)cc1` yielded a cytotoxicity of 8%. For `CSC(=Nc1ccccc1)c1c(O)n(C)c(=O)n(C)c1=O`, the cytotoxicity was 5.2%. In the case of `CC(C)[C@@]1(NC(=O)[C@@H]2C[C@@H]3c4cccc5[nH]cc(c45)C[C@H]3N(C)C2)O[C@@]2(O)[C@@H]3CCCN3C(=O)[C@H](Cc3ccccc3)N2C1=O`, the cytotoxicity is reported as 77.9% (active). Molecule `O=C1CN=C(c2ccccc2)c2oc3ccc(Br)cc3c2N1` has a cytotoxicity of -15.6%. In the case of `CCn1nc(-c2cccs2)nc2c(=O)n(C)c(=O)nc1-2`, the cytotoxicity is reported as 127% (active). In the case of `O=c1c(C=NCCN2CCNCC2)c(O)n(C2CCCCC2)c(=O)n1C1CCCCC1`, the cytotoxicity is reported as 95.1% (active). `CCOC(=O)c1c(N)n(Cc2ccco2)c2nc3ccccc3nc12` gave a cytotoxicity of -13.8%. For `COc1ccc(C2SCC(=O)Nc3c2c(=O)[nH]n3C2CCCCCC2)cc1` (centres undefined), the cytotoxicity was 80.4% (active). In the case of `CN=C(SCc1cc2c(cc1Cl)OCO2)c1c(O)n(C)c(=O)n(C)c1=O`, the cytotoxicity is reported as -13.4%. For `C=CCn1c(O)c(C(C)=NCCN2CCOCC2)c(=O)[nH]c1=O`, the cytotoxicity was 3.7%. Work on `COc1ccc(-n2c(SC)nc3ccccc3c2=O)cc1` yielded a cytotoxicity of -4.7%. In the case of `CCn1nc(-c2ccccc2)nc2c(=O)n(C)c(=O)nc1-2`, the cytotoxicity is reported as 123% (active). In the case of `CC(C)(C)OC(=O)c1c(N)n(Cc2ccco2)c2nc3ccccc3nc12`, the cytotoxicity is reported as 56.1% (active). Work on `O=P(/C(=N/O)N1CCCCC1)(N1CCOCC1)N1CCOCC1` yielded a cytotoxicity of -3.8%. With `CCc1nc(N2CCNCC2)c(C#N)c2c1CSC(C)(C)C2` the cytotoxicity was 31.9%. `CC(C)[C@H]1C(=O)N2CCC[C@H]2[C@]2(O)O[C@](NC(=O)[C@@H]3C=C4c5cccc6[nH]cc(c56)C[C@H]4N(C)C3)(C(C)C)C(=O)N12` gave a cytotoxicity of -1.3%. Molecule `Cn1c(O)c(C=NCCOc2ccc(Cl)cc2)c(=O)n(C)c1=O` has a cytotoxicity of -12.3%. `CCOc1ccc(-n2c(CC)nc3ccccc3c2=O)cc1` showed a cytotoxicity of 1.5%. With `CCCCCCn1c(N)c(C(=O)NCCN2CCOCC2)c2nc3ccccc3nc21` the cytotoxicity was 86.3% (active). In the case of `CC(C)OC(=O)c1c(N)n(Cc2ccco2)c2nc3ccccc3nc12`, the cytotoxicity is reported as -9%. In the case of `CC(C)CCn1c(N)c(C(=O)OCC2CCCO2)c2nc3ccccc3nc21` (centres undefined), the cytotoxicity is reported as 51.5% (active). `Nc1c(C(=O)NCCN2CCOCC2)c2nc3ccccc3nc2n1Cc1ccco1` showed a cytotoxicity of 20.7%. Molecule `CCCCCn1c(N)c(C(=O)NCCN2CCOCC2)c2nc3ccccc3nc21` has a cytotoxicity of 6.4%. `O=P1(NC2CCCC2)COc2ccccc2OC1` gave a cytotoxicity of -11.9%. `C=CCN1C(=O)C2(C(C(=O)OCC)=C(N)Oc3ccccc32)C2=C1CCCC2=O` (centres undefined) gave a cytotoxicity of -6.6%. For `CCCCCn1c(=O)c(C(=O)NCc2ccncc2)c(O)c2ccccc21`, the cytotoxicity was 33.3%. In the case of `O=c1[nH]c(=O)n(Cc2ccccc2)c(O)c1C=NCCN1CCNCC1`, the cytotoxicity is reported as -15%. `CCc1nc2ccccc2c(=O)n1-c1cccc(OC)c1` gave a cytotoxicity of -14%. In the case of `O=C(NCC(c1cccnc1)N1CCOCC1)Oc1ccccc1` (centres undefined), the cytotoxicity is reported as 2.6%. `COc1ccc(C2NCc3ccc4c(c3-n3cccc32)OCO4)cc1OC` (centres undefined) showed a cytotoxicity of 3.2%. `COC(=O)c1ccc(COc2cc(C)cc3oc(=O)c4c(c23)CCCC4)o1` showed a cytotoxicity of 4.3%. `CC(C)C(=O)N1CCN(CCN=Cc2c(O)n(C)c(=O)n(C)c2=O)CC1` showed a cytotoxicity of 0.5%. Molecule `O=P(C(c1ccc2c(c1)OCO2)N1CCOCC1)(N1CCOCC1)N1CCOCC1` (centres undefined) has a cytotoxicity of -15.1%. In the case of `COc1ccc(Cn2c(N)c(C(=O)NCc3ccco3)c3nc4ccccc4nc32)cc1`, the cytotoxicity is reported as 75.2% (active). Molecule `CC(C)[C@@]1(NC(=O)[C@@H]2C=C3c4cccc5[nH]cc(c45)C[C@H]3N(C)C2)O[C@@]2(O)[C@@H]3CCCN3C(=O)[C@H](Cc3ccccc3)N2C1=O` has a cytotoxicity of 29.5%. With `CCN(CC)C(=O)c1ccc(NC(=O)Cn2nc(C)c3ccccc3c2=O)cc1` the cytotoxicity was -7.8%. With `CCCCCn1c(=O)c(C(=O)Nc2ccncc2)c(O)c2ccccc21` the cytotoxicity was 73.1% (active). `CC(C)CC1C(C#N)=C(N)Oc2c1c(=O)oc1ccccc21` (centres undefined) showed a cytotoxicity of 8.9%. In the case of `CCCCn1c(N)c(C(=O)NCCN2CCOCC2)c2nc3ccccc3nc21`, the cytotoxicity is reported as -9.3%. In the case of `O=C(Nc1ccc(OC(=O)N2CCCC2)cc1)N1CCOCC1`, the cytotoxicity is reported as -8.6%. With `COc1ccc(CCNC(=O)c2c(N)n(CCN3CCOCC3)c3nc4ccccc4nc23)cc1` the cytotoxicity was 76.9% (active). For `Cc1ccc2c(c1)C1CN(C)CCC1N2C(=O)c1ccco1` (centres undefined), the cytotoxicity was 2.2%. For `CC(=O)CC(C)(C)n1c[n+](C)nn1`, the cytotoxicity was 18.4%. Molecule `CCCCn1c(O)c(C(CC)=Nc2cccc(C(=O)O)c2)c(=O)[nH]c1=O` has a cytotoxicity of -13.6%. `Cc1ccc2c(c1)C(c1ccccc1)NCC(=O)N2` (centres undefined) showed a cytotoxicity of 2.7%. Work on `c1ccc2c(CCNCc3ccc4c(c3)OCO4)c[nH]c2c1` yielded a cytotoxicity of 23.6%. In the case of `CCCCc1ccc2[nH]cc(CCN)c2c1`, the cytotoxicity is reported as 89.6% (active). Work on `CCOC(=O)c1ccc(N2C(=O)CC(N3CCC(C#N)(c4ccccc4)CC3)C2=O)cc1` (centres undefined) yielded a cytotoxicity of -11.3%. `Cc1nc2c(-c3ccc(F)cc3)c(C)nn2c(C)c1CCC(=O)N1CCC2(CC1)OCCO2` gave a cytotoxicity of 9.4%.
